Molecules are shown by their SMILES. Records with an inconclusive call do not appear. Some compounds were tested as several samples or in several runs, with calls that do not always agree. Active and inactive are the calls of the source. Rule for the calls, unless noted: active = hit-call score of the fitted dose curve at least 0.9, where 1 is the maximum; inconclusive = response in the unintended direction; inactive = score below 0.9.

Steroid hormone receptor ERR1 (Homo sapiens), sequence (P11474 whole entry, looked up, the tested form may be a part): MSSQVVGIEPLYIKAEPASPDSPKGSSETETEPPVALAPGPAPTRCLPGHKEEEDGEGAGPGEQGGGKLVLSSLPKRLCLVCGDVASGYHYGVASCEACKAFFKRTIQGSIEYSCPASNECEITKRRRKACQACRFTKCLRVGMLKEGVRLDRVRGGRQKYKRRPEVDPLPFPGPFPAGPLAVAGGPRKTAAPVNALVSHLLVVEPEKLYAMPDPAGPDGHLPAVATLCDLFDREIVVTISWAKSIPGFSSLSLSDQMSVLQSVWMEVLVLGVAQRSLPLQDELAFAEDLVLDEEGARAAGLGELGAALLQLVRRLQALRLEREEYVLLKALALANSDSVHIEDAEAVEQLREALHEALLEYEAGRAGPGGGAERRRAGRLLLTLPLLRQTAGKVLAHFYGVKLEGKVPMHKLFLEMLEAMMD
X-box-binding protein 1 (Homo sapiens), sequence (P17861 whole entry, looked up, the tested form may be a part): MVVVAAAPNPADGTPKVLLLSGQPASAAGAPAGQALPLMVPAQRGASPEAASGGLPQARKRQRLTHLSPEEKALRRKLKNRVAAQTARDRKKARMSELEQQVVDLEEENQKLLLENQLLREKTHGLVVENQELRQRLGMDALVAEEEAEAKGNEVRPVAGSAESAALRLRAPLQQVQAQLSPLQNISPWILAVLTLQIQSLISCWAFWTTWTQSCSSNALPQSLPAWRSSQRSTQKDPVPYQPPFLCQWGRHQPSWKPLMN

The first assay has as its target Steroid hormone receptor ERR1 (Homo sapiens) (UniProt P11474). Briefly: ATG_ERRa_TRANS: Attagene TRANS-FACTORIAL HepG2 Assay for human Estrogen-Related Receptor alpha (ERRa) (AID 2282971). The settings on record: HepG2 Attagene TRANS reporter, ERRa transactivation. The procedure, abridged:
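HepG2 cells transiently transfected with GAL4-UAS reporter units and chimeric NR-Gal4 constructs; after 24 hour compound incubation, reporter mRNA quantified by RT-PCR, fluorescent labelling and capillary electrophoresis, gain of signal versus DMSO.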
Consider `COc1nc(NC(C)C)nc(NC(C)C)n1`, for which the compound was called inactive.

`COc1nc(C)nc(NC(=O)NS(=O)(=O)c2ccccc2CCC(F)(F)F)n1`: the compound was called inactive.

Regarding `COc1ccc(C(c2ccc(OC)cc2)C(Cl)(Cl)Cl)cc1`, the compound was classed as inactive.

In the case of `COP(=S)(OC)Oc1nc(Cl)c(Cl)cc1Cl`, the result was inactive.

As for `COC(=O)N(OC)c1ccccc1COc1ccn(-c2ccc(Cl)cc2)n1`, the call was inactive.

On to `N#Cc1nn(-c2c(Cl)cc(C(F)(F)F)cc2Cl)c(N)c1S(=O)C(F)(F)F` (stereo not drawn), for which the outcome was inactive.

As for `C=CCC1=C(C)[C@@H](OC(=O)[C@@H]2[C@@H](C=C(C)C)C2(C)C)CC1=O`, the outcome was inactive.

With `CO/C=C(/C(=O)OC)c1ccccc1Oc1cc(Oc2ccccc2C#N)ncn1`, the call was inactive.

In the case of `CON(C)C(=O)Nc1ccc(Cl)c(Cl)c1`, the outcome was inactive.

In the case of `CCCCOC(=O)c1ccccc1C(=O)OCCCC`, the outcome was inactive.

With `COC(=O)c1ccccc1C(=O)OC`, the compound was classed as inactive.

As to `CCCCNC(=O)OCC#CI`, the compound was called inactive.

For `CC(C)(C)c1ccc(CSc2cnn(C(C)(C)C)c(=O)c2Cl)cc1`, the result was inactive.

Regarding `C=CCC1=C(C)C(OC(=O)C2C(C=C(C)C)C2(C)C)CC1=O` (stereo not drawn), the call was inactive.

As for `COC(=O)C=C(C)OP(=O)(OC)OC`, the outcome was inactive.

`CC(C)C1(C)N=C(c2nc3ccccc3cc2C(=O)O)NC1=O` (stereo not drawn): the outcome was inactive.

Regarding `CCCN(CCC)c1c([N+](=O)[O-])cc(S(N)(=O)=O)cc1[N+](=O)[O-]`, the compound was called inactive.

For `CCc1nn(C)c(C(=O)NCc2ccc(C(C)(C)C)cc2)c1Cl`, the outcome was inactive.

In the case of `OC(c1ccc(Cl)cc1)(c1cncnc1)c1ccccc1Cl` (stereo not drawn), the result was inactive.

The next assay has as its target X-box-binding protein 1 (Homo sapiens) (UniProt P17861). Kind of assay: ATG_Xbp1_CIS: Attagene CIS-FACTORIAL HepG2 Assay for human X-box Binding Protein 1 (XBP1) (AID 2282972; active = hit-call score of the fitted dose curve at least 0.9, where 1 is the maximum; inactive = score below 0.9). The following applies: HepG2 XBP1 cis-element reporter, Attagene multiplex; actives raise or lower the signal. The gist of the method: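 Read-out: fluorescent reporter mRNA fragments resolved by capillary electrophoresis after RT-PCR. Human HepG2 liver cells carried transfected cis-promoter reporter units and were exposed to chemicals for 24 hours. Gain or loss of signal fitted relative to DMSO baseline.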
With `COc1nc(NC(C)C)nc(NC(C)C)n1`, the compound was classed as inactive.

For `Oc1ccccc1-c1ccccc1`, the call was inactive.

With `COc1nc(C)nc(NC(=O)NS(=O)(=O)c2ccccc2Cl)n1`, the call was inactive.

On to `CCOC(=O)CC(SP(=S)(OC)OC)C(=O)OCC` (stereo not drawn), for which the half-maximal activity concentration (AC50) is 100 µM (active) and the compound was classed as inactive.

Take `CCCCC(CC)COC(=O)c1ccccc1C(=O)OCC(CC)CCCC` (stereo not drawn): the result was inactive.

Regarding `COc1nc(C)nc(NC(=O)NS(=O)(=O)c2ccccc2CCC(F)(F)F)n1`, the compound was called inactive.

As for `COc1ccc(C(c2ccc(OC)cc2)C(Cl)(Cl)Cl)cc1`, the AC50 is 28.3 µM (active) and the compound was called inactive.

With `CNC(=S)S`, the compound was classed as inactive.

In the case of `COP(=S)(OC)Oc1nc(Cl)c(Cl)cc1Cl`, the result was inactive.

`COC(=O)N(OC)c1ccccc1COc1ccn(-c2ccc(Cl)cc2)n1`: the outcome was inactive.

In the case of `N#Cc1nn(-c2c(Cl)cc(C(F)(F)F)cc2Cl)c(N)c1S(=O)C(F)(F)F` (stereo not drawn), the AC50 was 15.3 µM (active) and the call was inactive.

`C=CCC1=C(C)[C@@H](OC(=O)[C@@H]2[C@@H](C=C(C)C)C2(C)C)CC1=O`: the result was inactive.

Turning to `CCCC1COC(Cn2cncn2)(c2ccc(Cl)cc2Cl)O1` (stereo not drawn), the call was inactive.

`CO/C=C(/C(=O)OC)c1ccccc1Oc1cc(Oc2ccccc2C#N)ncn1`: the compound was called inactive.

As for `CON(C)C(=O)Nc1ccc(Cl)c(Cl)c1`, the compound was called inactive.

For the compound `CCCCNC(=O)n1c(NC(=O)OC)nc2ccccc21`, the compound was called inactive.

As to `CCCCOC(=O)c1ccccc1C(=O)OCCCC`, the outcome was inactive.

Consider `COC(=O)c1ccccc1C(=O)OC`, for which the compound was called inactive.

For the compound `CCCCNC(=O)OCC#CI`, the AC50 was 45.5 µM (active) and the result was inactive.

As to `CC(C)(C)c1ccc(CSc2cnn(C(C)(C)C)c(=O)c2Cl)cc1`, the call was inactive.

Consider `C=CCC1=C(C)C(OC(=O)C2C(C=C(C)C)C2(C)C)CC1=O` (stereo not drawn), for which the AC50 was 53.5 µM (active) [middle of 5 runs] and the result was inactive.

In the case of `COC(=O)C=C(C)OP(=O)(OC)OC`, the compound was classed as inactive.

For `CC(C)C1(C)N=C(c2nc3ccccc3cc2C(=O)O)NC1=O` (stereo not drawn), the compound was classed as inactive.

As to `CCCN(CCC)c1c([N+](=O)[O-])cc(S(N)(=O)=O)cc1[N+](=O)[O-]`, the compound was classed as inactive.

In the case of `CCc1nn(C)c(C(=O)NCc2ccc(C(C)(C)C)cc2)c1Cl`, the AC50 was 0.352 µM (active).

As for `OC(c1ccc(Cl)cc1)(c1cncnc1)c1ccccc1Cl` (stereo not drawn), the call was inactive.

Test system in a further assay: not listed separately
Briefly: ATG_M_19_TRANS: Attagene TRANS-FACTORIAL HepG2 Assay for M19 Transcription Factor (Internal Marker) (AID 2282974). The settings on record: HepG2 Attagene TRANS-FACTORIAL M19 internal marker reporter. The procedure, abridged:
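Measured here: internal-marker reporter transcript from HepG2 cells transfected with MRTUs, harvested at 24 h. cDNA PCR products were 6-FAM labelled by primer extension, cut with HpaI for 2 h at 37 C, and resolved by CE.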
As for `COc1nc(NC(C)C)nc(NC(C)C)n1`, the outcome was inactive.

Take `Oc1ccccc1-c1ccccc1`: the call was inactive.

On to `COc1nc(C)nc(NC(=O)NS(=O)(=O)c2ccccc2Cl)n1`, for which the outcome was inactive.

`CCOC(=O)CC(SP(=S)(OC)OC)C(=O)OCC` (stereo not drawn): the compound was classed as inactive.

With `CCCCC(CC)COC(=O)c1ccccc1C(=O)OCC(CC)CCCC` (stereo not drawn), the compound was classed as inactive.

Consider `COc1nc(C)nc(NC(=O)NS(=O)(=O)c2ccccc2CCC(F)(F)F)n1`, for which the compound was classed as inactive.

As for `COc1ccc(C(c2ccc(OC)cc2)C(Cl)(Cl)Cl)cc1`, the outcome was inactive.

With `COP(=S)(OC)Oc1nc(Cl)c(Cl)cc1Cl`, the result was inactive.

Turning to `N#Cc1nn(-c2c(Cl)cc(C(F)(F)F)cc2Cl)c(N)c1S(=O)C(F)(F)F` (stereo not drawn), the result was inactive.

With `CCCC1COC(Cn2cncn2)(c2ccc(Cl)cc2Cl)O1` (stereo not drawn), the compound was called inactive.

As to `CO/C=C(/C(=O)OC)c1ccccc1Oc1cc(Oc2ccccc2C#N)ncn1`, the compound was classed as inactive.

With `CON(C)C(=O)Nc1ccc(Cl)c(Cl)c1`, the call was inactive.

For `CCCCOC(=O)c1ccccc1C(=O)OCCCC`, the outcome was inactive.

With `COC(=O)c1ccccc1C(=O)OC`, the call was inactive.

As to `C=CCC1=C(C)C(OC(=O)C2C(C=C(C)C)C2(C)C)CC1=O` (stereo not drawn), the outcome was inactive.

As for `COC(=O)C=C(C)OP(=O)(OC)OC`, the compound was called inactive.

As for `CCCN(CCC)c1c([N+](=O)[O-])cc(S(N)(=O)=O)cc1[N+](=O)[O-]`, the outcome was inactive.

On to `OC(c1ccc(Cl)cc1)(c1cncnc1)c1ccccc1Cl` (stereo not drawn), for which the compound was classed as inactive.

In general, AC50 refers to the midpoint of the concentration-response curve, whichever way the signal moves.

The values are drawn from PubChem BioAssay (EPA / NIEHS).
